Results with a measured potency or affinity are listed apart. Inconclusive results are not listed. The source made the active and inactive calls.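 The calls were made as follows: active = fitted half-maximal concentration no higher than twice the top tested dose, in every repeat run; inconclusive = repeat runs disagree, poor fit, or flat partial inhibition; inactive = the rest.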

The target of the assay is Endoplasmic reticulum aminopeptidase 1 (Homo sapiens) (UniProt Q9NZ08). In words: ERAP1 aminopeptidase inhibitors, dose response, biochemical, cherry-pick, set 2, plate reader (AID 743314).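 Also: 0% = neutral control wells and -100% = L-leucinethiol positive control.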 To be noted: Recombinant ERAP1, Leu-AMC fluorescence, 60 min; series mostly up to 11 µM; activity change, negative = inhibition: at the top concentration.
Chain of Endoplasmic reticulum aminopeptidase 1 (Homo sapiens) (Q9NZ08 whole entry, looked up): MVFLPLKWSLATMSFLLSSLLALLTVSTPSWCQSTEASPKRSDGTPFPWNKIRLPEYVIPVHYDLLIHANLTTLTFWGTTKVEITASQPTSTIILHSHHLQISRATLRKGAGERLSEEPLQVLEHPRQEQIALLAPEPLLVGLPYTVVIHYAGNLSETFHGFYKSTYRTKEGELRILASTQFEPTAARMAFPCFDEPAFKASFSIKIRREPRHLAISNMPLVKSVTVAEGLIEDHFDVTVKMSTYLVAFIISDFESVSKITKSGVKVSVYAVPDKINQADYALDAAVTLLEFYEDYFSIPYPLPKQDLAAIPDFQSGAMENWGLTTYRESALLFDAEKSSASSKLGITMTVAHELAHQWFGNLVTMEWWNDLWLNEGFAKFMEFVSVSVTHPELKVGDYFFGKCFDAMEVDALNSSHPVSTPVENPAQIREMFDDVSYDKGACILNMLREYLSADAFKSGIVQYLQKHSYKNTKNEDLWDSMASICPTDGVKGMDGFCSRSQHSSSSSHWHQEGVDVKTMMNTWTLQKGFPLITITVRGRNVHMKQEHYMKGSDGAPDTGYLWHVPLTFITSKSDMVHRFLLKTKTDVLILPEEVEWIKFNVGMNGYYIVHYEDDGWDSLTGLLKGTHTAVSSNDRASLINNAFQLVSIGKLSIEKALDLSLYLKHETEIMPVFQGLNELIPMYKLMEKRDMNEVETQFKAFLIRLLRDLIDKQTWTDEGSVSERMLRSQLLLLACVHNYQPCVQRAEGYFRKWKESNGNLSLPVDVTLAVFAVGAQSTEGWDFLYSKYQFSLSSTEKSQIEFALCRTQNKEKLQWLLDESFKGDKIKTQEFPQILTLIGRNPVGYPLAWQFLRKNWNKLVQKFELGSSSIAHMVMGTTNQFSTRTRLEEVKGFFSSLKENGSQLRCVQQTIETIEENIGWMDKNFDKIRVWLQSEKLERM
Regarding `Cc1noc(C)c1NC(=O)N(C)C[C@H]1Oc2c(NC(=O)Nc3ccc(F)cc3)cccc2C(=O)N([C@H](C)CO)C[C@H]1C`, the “activity change, negative = inhibition” value was 9.59% (inactive).

Regarding `O=C(CSc1nc2ccccc2c(=O)n1-c1ccccc1)NCC1CCCO1` (stereo not given), the “activity change, negative = inhibition” value was -4.58% (inactive).

As for `COc1ccccc1-c1cc(-c2ccccc2)nc(SCC(=O)O)c1C#N`, the “activity change, negative = inhibition” value was -3.43% (inactive).

`Cc1nc2ccc(NC(=O)c3ccc(=O)[nH]c3)cc2s1`: the “activity change, negative = inhibition” value is -4.05% (inactive).

For the compound `CN1CCN(S(=O)(=O)c2cccc(C(=O)N(C)CC(=O)Nc3ccc(F)c(F)c3F)c2)CC1`, the “activity change, negative = inhibition” value was 3.77% (inactive).

As to `CN(C)C(=O)c1cccc(-c2ccc3c(c2)[C@@H]2[C@@H](CCN2Cc2nccs2)[C@@H](CO)N3)c1`, the “activity change, negative = inhibition” value was 33.6% (inactive).

On to `COc1ccc(NC(=O)Nc2cccc3c2O[C@H](CN(C)Cc2ccc(C(=O)O)cc2)[C@H](C)CN([C@H](C)CO)C3=O)cc1`, for which the “activity change, negative = inhibition” value was 49.6% (inactive).

Turning to `Cc1ccc(S(=O)(=O)N2CCN(C(=O)COC(=O)c3ccc(Cl)c(S(N)(=O)=O)c3)CC2)c(C)c1`, the “activity change, negative = inhibition” value was -9.71% (inactive).

Consider `COC(=O)[C@H]1[C@H](CO)[C@H]2Cn3c(ccc(C4=CCCC4)c3=O)[C@H]2N1C(=O)C1CC1`, for which the “activity change, negative = inhibition” value was 33.1% (inactive).

As to `CN(Cc1ccccc1)C(=O)c1ncn(C)c1C(=O)N(C)Cc1ccccc1`, the “activity change, negative = inhibition” value was -14.8% (inactive).

For the compound `C[C@@H]1CCCCO[C@H](CN(C)C)[C@H](C)CN([C@@H](C)CO)C(=O)c2cc(NS(=O)(=O)c3ccc(Cl)cc3)ccc2O1`, the “activity change, negative = inhibition” value is 41.9% (inactive).

Consider `COc1ccc(-c2cc(=O)oc3cc(OC(C)C(=O)NC(Cc4c[nH]c5ccc(O)cc45)C(=O)O)ccc23)cc1` (stereo not given), for which the “activity change, negative = inhibition” value was -13% (inactive).

On to `Cc1ccc(CN2C(=O)CCC2C(=O)NCCN2CCN(c3cccc(Cl)c3)CC2)cc1` (stereo not given), for which the “activity change, negative = inhibition” value was 5.74% (inactive).

For `CN(C)C(=O)c1cccc(-c2ccc3c(c2)[C@H]2[C@H](CCN2Cc2nccs2)[C@@H](CO)N3)c1`, the “activity change, negative = inhibition” value is 24.1% (inactive).

Regarding `Cc1ccc(NC(=O)C(C)OC(=O)C2CC3CCCC(C2)C3=O)cc1S(=O)(=O)N1CCOCC1` (stereo not given), the “activity change, negative = inhibition” value was 3.8% (inactive).

On to `Cc1cccc(NC(=O)Nc2ccc3c(c2)C(=O)N(C)[C@H]2CC[C@H](CC(=O)O)O[C@H]2CO3)c1`, for which the “activity change, negative = inhibition” value was 28.6% (inactive).

`COc1ccccc1CN1CC[C@@H]2[C@H](CO)Nc3ccc(-c4cccc(C(=O)N(C)C)c4)cc3[C@@H]21`: the “activity change, negative = inhibition” value is 41.8% [at 10 µM] (inactive).

For the compound `CC(=O)N1CC[C@@H]2[C@H]1c1cc(-c3ccc(C#N)cc3)ccc1N(C)[C@H]2CO`, the “activity change, negative = inhibition” value is -3.73% (inactive).

On to `C[C@H](CO)N1C[C@H](C)[C@H](CN(C)C)OCCCC[C@H](C)Oc2ccc(NS(=O)(=O)c3ccc(Cl)cc3)cc2C1=O`, for which the “activity change, negative = inhibition” value is 32.6% (inactive).

As for `O=c1cc(CN2CCOCC2)c2cc(Cl)c(O)cc2o1`, the “activity change, negative = inhibition” value was 126% (inactive).

As for `CN1c2ccc(-c3ccccc3)cc2[C@H]2[C@H](CCN2C(=O)c2ccccc2)[C@@H]1CO`, the “activity change, negative = inhibition” value is 34.8% (inactive).

As for `COc1cc2cc(C(=O)N3CCN(Cc4ccc5c(c4)OCO5)CC3)c(=O)oc2cc1OC`, the “activity change, negative = inhibition” value is 52.3% [at 5.6 µM] (inactive).

With `C[C@H]1CCCCO[C@H](CN(C)C)[C@@H](C)CN([C@@H](C)CO)C(=O)c2cc(NS(=O)(=O)c3ccc(Cl)cc3)ccc2O1`, the “activity change, negative = inhibition” value was 9.96% (inactive).

As to `COc1ccc(C(=O)O)cc1S(=O)(=O)Nc1cc(C(F)(F)F)ccc1N1CCCCC1`, the activity change, negative = inhibition is 239% [at 2.6 µM] (inactive).

Regarding `CN(C)C(=O)[C@@H]1[C@@H](CO)[C@@H]2Cn3c(ccc(/C=C/c4ccccc4)c3=O)[C@@H]2N1C(=O)c1cnccn1`, the “activity change, negative = inhibition” value is 10.7% (inactive).

Regarding `COc1ccc(S(=O)(=O)NC[C@@H]2CC[C@H]3[C@H](CN3Cc3cc(F)ccc3F)O2)cc1`, the “activity change, negative = inhibition” value is 36.2% (inactive).

Turning to `Cc1noc(C)c1NC(=O)N(C)C[C@@H]1Oc2c(NC(=O)Nc3ccccc3)cccc2C(=O)N([C@H](C)CO)C[C@@H]1C`, the “activity change, negative = inhibition” value is 47% (inactive).

In the case of `CCN(CC)c1ccc2c(C)c(Cl)c(=O)oc2c1`, the “activity change, negative = inhibition” value is 59.1% (inactive).

Regarding `C[C@@H]1CN([C@H](C)CO)C(=O)c2cccc(NC(=O)Nc3ccccc3)c2O[C@@H]1CN(C)Cc1ccc(C(=O)O)cc1`, the “activity change, negative = inhibition” value is 54.7% (inactive).

On to `c1ccc(Nc2nc(NCC3CCCO3)c3ccccc3n2)cc1` (stereo not given), for which the “activity change, negative = inhibition” value was 38.2% (inactive).

`C[C@H](NC(=O)C[C@H]1CC[C@H]2[C@@H](COC[C@H](O)CN2C(=O)Nc2ccccc2)O1)c1ccccc1`: the “activity change, negative = inhibition” value was 46.1% (inactive).

On to `CCOc1ccc(OCCCC(=O)N2CCN(S(=O)(=O)c3ccc(Cl)cc3)CC2)cc1`, for which the “activity change, negative = inhibition” value was 7.04% (inactive).

For the compound `COc1ccccc1-c1cn(CC[C@H]2CC[C@H](NS(=O)(=O)c3ccccc3C)[C@@H](CO)O2)nn1`, the “activity change, negative = inhibition” value was 20.2% (inactive).

For the compound `C[C@@H]1CCCCO[C@H](CN(C)C)[C@@H](C)CN([C@H](C)CO)C(=O)c2cc(NS(=O)(=O)c3ccc(Cl)cc3)ccc2O1`, the “activity change, negative = inhibition” value was 25.2% [at 10 µM] (inactive).

In the case of `O=C(CC1CC1)N1[C@@H](CO)[C@@H](c2ccccc2)C12CN(Cc1cc(F)ccc1F)C2`, the “activity change, negative = inhibition” value is 14% (inactive).
